PubChem BioAssay (EPA / NIEHS)
Activity calls are given as the source filed them. The calls were made as follows: active = hit-call score of the fitted dose curve at least 0.9, where 1 is the maximum; inactive = score below 0.9.

Read-out: Bcl-2 (BAD) gene, BAD (gene 572)
Experiment: LTEA_HepaRG_BAD: Life Technologies and Expression Analysis (LTEA) Assay for Bcl-2 (BAD) gene using HepaRG (AID 2283469)
Conditions: mRNA level, 48 h; actives raise or lower the signal
In short: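 Differentiated HepaRG cells were exposed in duplicate in 0.5% DMSO for 48 h to eight-point half-log concentrations up to 100 uM. BAD mRNA was measured by Fluidigm TaqMan qRT-PCR, normalized to ACTB, GAPDH and POLR2A, and fitted bidirectionally against DMSO.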

SMILES	outcome
CN(C)CCCN1c2ccccc2Sc2ccc(Cl)cc21	inactive
c1ccc2occc2c1	inactive
NC(=Nc1ccccc1)Nc1ccccc1	inactive
CCN(CC)CCOc1ccc(C(=C(Cl)c2ccccc2)c2ccccc2)cc1	inactive
NCCOCCOCCN	inactive
Oc1ccccc1O	inactive
CCc1nc(N)nc(N)c1-c1ccc(Cl)cc1	inactive
Cc1cc(SC2=C(O)C[C@@](CCc3ccc(N)cc3)(C(C)C)OC2=O)c(C(C)(C)C)cc1CO	inactive
CCCCC(CC)CO (stereo unspecified)	inactive
Nc1nc(Cl)nc2c1ncn2[C@H]1C[C@H](O)[C@@H](CO)O1	inactive
O=C(O)CC(O)(CC(=O)O)C(=O)O	inactive
O=C(NS(=O)(=O)/C=C/c1cccs1)c1ccc(F)cc1Br	inactive
CC(COCC(C)OC(=O)c1ccccc1)OC(=O)c1ccccc1 (stereo unspecified)	inactive
Cc1cn([C@H]2C=C[C@@H](CO)O2)c(=O)[nH]c1=O	inactive
C#CC(O)C(CC)CCCC (stereo unspecified)	inactive
CSc1ccc(Oc2ccc(S(N)(=O)=O)cc2CN(C)C)cc1C	inactive
CCCCOC(=O)CCCCC(=O)OCCCC	inactive
N[C@@H](Cc1c[nH]c2ccccc12)C(=O)O	inactive
CCCCC(CC)COP(=O)(OCC(CC)CCCC)OCC(CC)CCCC (stereo unspecified)	inactive
CC(N)=O	inactive
O=C1CCCCC1	inactive
O=NO	inactive
Cc1cc(Cc2ccc(N)c(C)c2)ccc1N	inactive
CCCCCCCCCCCCCCOS(=O)(=O)O	inactive
Nc1nc(=S)c2[nH]cnc2[nH]1	inactive
COc1ccc(OC(F)(F)F)cc1CN[C@H]1CCCN[C@H]1c1ccccc1	inactive
